Results: PubChem BioAssay (NCI)
This is part of a sample that, as a whole, favours compounds with a hit. Of some 79,000 tested, about 15% had one in any assay. Calls of active or inactive are those of the source. Cut-off read from the data, not from the text of the source: active = growth inhibition above about 70%; inactive = the rest.

Experiments:
[1] = NCI Yeast Anticancer Drug Screen. Data for the rad50 strain (AID 155);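 note: 0% = growth of vehicle-only cultures of the same strain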; settings: S. cerevisiae rad50 strain growth inhibition, hits give high values
Outline: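 Growth of the mutant yeast was measured after compound exposure and referenced to vehicle-treated cultures.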

[2] = NCI Yeast Anticancer Drug Screen. Data for the mec2-1 strain (AID 157); settings: S. cerevisiae mec2-1 strain, hits give high values
Outline: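 Compounds were applied to mec2-1 yeast cells. Their growth was then compared with that of vehicle-treated cultures to give growth inhibition.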

[3] = NCI Yeast Anticancer Drug Screen. Data for the sgs1 mgt1 strain (AID 161);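 note: 0% = growth of cultures given vehicle only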; settings: S. cerevisiae sgs1 mgt1 strain, hits give high values
Outline: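 This yeast growth screen uses a strain with defined DNA-repair lesions; compound-treated growth is compared with vehicle-treated growth.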

[4] = NCI Yeast Anticancer Drug Screen. Data for the cln2 rad14 strain (AID 165);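 note: 0% = growth equal to vehicle treated cultures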; settings: S. cerevisiae cln2 rad14 strain, hits give high values
Outline: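 Strain: cln2 rad14 yeast, altered in cell cycle control and DNA damage repair. Read-out: growth inhibition vs vehicle.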

[5] = NCI Yeast Anticancer Drug Screen. Data for the bub3 strain (AID 167); settings: S. cerevisiae bub3 mutant strain, hits give high values
Outline: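 Whole-cell yeast assay. The mutant strain was incubated with compounds, and growth inhibition was determined by comparison with vehicle-treated cells.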

[6] = NCI Yeast Anticancer Drug Screen. Data for the mlh1 rad18 strain (AID 175); settings: S. cerevisiae mlh1 rad18 strain growth inhibition, hits give high values
Outline: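 A repair-deficient yeast strain is exposed to test compound, and growth is scored relative to vehicle-treated controls.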

[7] = at 5.0 µM (retest, dose inferred, filed as 0.5)
[8] = at 50.0 µM (retest, dose inferred, filed as 5.0)

Measured: growth inhibition

O=C1C(=O)c2ccccc2-c2ccccc21.O=C1C(=O)c2ccccc2-c2ccccc21.[Hg]
inactive: [1]; at 50.0 µM 12.2% | [2]; at 50.0 µM -7.3% | [3]; at 50.0 µM -6.8% | [4]; at 50.0 µM 29.8% | [5]; at 50.0 µM -13.8% | [6]; at 50.0 µM 12.3%
active: [1]; [7] 100% | [1]; [8] 96% | [2]; [7] 100% | [2]; [8] 97% | [3]; [7] 100% | [3]; [8] 96% | [4]; [7] 100% | [4]; [8] 97% | [5]; [7] 100% | [5]; [8] 96% | [6]; [7] 98% | [6]; [8] 93%

Cc1ccc(P(=O)(c2ccc(C)cc2)c2ccc(C)cc2)cc1.Cc1ccc(P(=O)(c2ccc(C)cc2)c2ccc(C)cc2)cc1.[Cl][Sn]([Cl])([Cl])[Cl]
inactive: [1]; [7] 4% | [1]; [8] 1% | [1]; at 50.0 µM -9.9% | [2]; [7] 0% | [2]; [8] 1% | [2]; at 50.0 µM 0.85% | [3]; [7] 2% | [3]; [8] 6% | [3]; at 50.0 µM 42.6% | [4]; [7] 4% | [4]; [8] 8% | [4]; at 50.0 µM 4.1% | [5]; [7] 13% | [6]; [7] 3% | [6]; [8] 1% | [6]; at 50.0 µM 38%
active: [5]; [8] 72% | [5]; at 50.0 µM 76.2%

NC(=O)CNCc1ccc([As]=O)cc1 (stereo not drawn)
active: [1]; at 50.0 µM 72.8% | [3]; at 50.0 µM 71.1% | [5]; at 50.0 µM 74.2%
inactive: [1]; [7] 2% | [1]; [8] 1% | [2]; [7] 3% | [2]; [8] -2% | [2]; at 50.0 µM 50.1% | [3]; [7] 0% | [3]; [8] -2% | [4]; [7] 1% | [4]; [8] 3% | [4]; at 50.0 µM 10.4% | [5]; [7] 3% | [5]; [8] 8% | [6]; [7] 12% | [6]; [8] -6% | [6]; at 50.0 µM 69.5%

ClC1=C(Cl)C2(Cl)C(C3CO3)CC1(Cl)C2(Cl)Cl (stereo not drawn)
active: [1]; at 50.0 µM 76.1% | [3]; at 50.0 µM 90.8% | [5]; at 50.0 µM 89.7%
inactive: [1]; [7] 0% | [1]; [8] 10% | [2]; [7] -1% | [2]; [8] 11% | [2]; at 50.0 µM 69.3% | [3]; [7] -2% | [3]; [8] 12% | [4]; [7] -12% | [4]; [8] -13% | [4]; at 50.0 µM 34.4% | [5]; [7] 4% | [5]; [8] 28% | [6]; [7] 0% | [6]; [8] 18% | [6]; at 50.0 µM 55.9%

CC[N+](C)(CC)CCNC(=O)C(O)(c1ccccc1)c1ccccc1
active: [1]; at 50.0 µM 92.7% | [2]; at 50.0 µM 95.5% | [3]; at 50.0 µM 96.5% | [4]; at 50.0 µM 93.2% | [5]; at 50.0 µM 95.1% | [6]; at 50.0 µM 94.4%
inactive: [1]; [7] -8% | [1]; [8] 40% | [2]; [7] -13% | [2]; [8] 52% | [3]; [7] -6% | [3]; [8] 36% | [4]; [7] -2% | [4]; [8] 35% | [5]; [7] -5% | [5]; [8] 23% | [6]; [7] -1% | [6]; [8] 40%

NC1=C(c2nc(-c3ccccc3)cs2)C(c2ccc(Br)cc2)c2c(c3ccccc3oc2=O)O1 (stereo not drawn)
active: [1]; [8] 99% | [2]; [8] 100% | [3]; [8] 99% | [4]; [8] 99% | [5]; [8] 99% | [6]; [8] 99%
inactive: [1]; [7] 5% | [1]; at 50.0 µM 0.8% | [2]; [7] 6% | [2]; at 50.0 µM 29.2% | [3]; [7] 7% | [3]; at 50.0 µM 17.2% | [4]; [7] 3% | [4]; at 50.0 µM 42.4% | [5]; [7] 4% | [5]; at 50.0 µM 28.8% | [6]; [7] 6% | [6]; at 50.0 µM 46.1%

COC(=O)C1=C(C)NC(=S)NC1c1ccc(N(CCCl)CCCl)cc1Cl (stereo not drawn)
inactive: [1]; [7] 10% | [1]; at 50.0 µM 51.1% | [2]; [7] -28% | [3]; [7] 1% | [4]; [7] -8% | [4]; at 50.0 µM 61.9% | [6]; [7] 13%
active: [1]; [8] 94% | [2]; [8] 96% | [2]; at 50.0 µM 86.7% | [3]; [8] 95% | [3]; at 50.0 µM 86.2% | [4]; [8] 92% | [5]; [7] 81% | [5]; [8] 97% | [5]; at 50.0 µM 96.5% | [6]; [8] 94% | [6]; at 50.0 µM 91.3%

CCC[CH2][Sn]([Cl])([CH2]Cl)[CH2]CCC
active: [1]; [7] 97% | [1]; [8] 99% | [1]; at 50.0 µM 99% | [2]; [7] 99% | [2]; [8] 100% | [2]; at 50.0 µM 99.2% | [3]; [7] 98% | [3]; [8] 99% | [3]; at 50.0 µM 99.4% | [4]; [7] 98% | [4]; [8] 98% | [4]; at 50.0 µM 99.3% | [5]; [7] 98% | [5]; [8] 99% | [5]; at 50.0 µM 99.3% | [6]; [7] 99% | [6]; [8] 99% | [6]; at 50.0 µM 99.2%

Oc1c(Cl)cc(Cl)cc1Cl
inactive: [1]; [7] -1% | [2]; [7] -6% | [2]; [8] 67% | [3]; [7] -1% | [3]; [8] 64% | [4]; [7] -8% | [4]; [8] 55% | [4]; at 50.0 µM 54.9% | [5]; [7] -13% | [6]; [7] -5%
active: [1]; [8] 94% | [1]; at 50.0 µM 86.5% | [2]; at 50.0 µM 78% | [3]; at 50.0 µM 94.8% | [5]; [8] 90% | [5]; at 50.0 µM 78.5% | [6]; [8] 94% | [6]; at 50.0 µM 95.8%

Cc1cc(N(CCCl)CCCl)ccc1CN1CCCN(Cc2ccc(N(CCCl)CCCl)cc2C)C1c1ccc(N(CCCl)CCCl)cc1C
active: [1]; [8] 98% | [1]; at 50.0 µM 98% | [2]; [8] 99% | [2]; at 50.0 µM 98% | [3]; [8] 99% | [3]; at 50.0 µM 98.8% | [4]; [8] 98% | [4]; at 50.0 µM 87% | [5]; [8] 99% | [5]; at 50.0 µM 97.7% | [6]; [8] 98% | [6]; at 50.0 µM 98.6%
inactive: [1]; [7] 4% | [2]; [7] -2% | [3]; [7] 2% | [4]; [7] 1% | [5]; [7] 7% | [6]; [7] 21%

Fc1cccc(C2N(Cc3ccc(N(CCCl)CCCl)cc3Cl)CCCN2Cc2ccc(N(CCCl)CCCl)cc2Cl)c1
active: [1]; [8] 92% | [2]; [8] 95% | [3]; [8] 95% | [4]; [8] 93% | [5]; [8] 92% | [5]; at 50.0 µM 83.2% | [6]; [8] 94%
inactive: [1]; [7] -28% | [1]; at 50.0 µM 12.7% | [2]; [7] 15% | [2]; at 50.0 µM 54.5% | [3]; [7] -3% | [3]; at 50.0 µM -18.4% | [4]; [7] -5% | [4]; at 50.0 µM -6.1% | [5]; [7] -2% | [6]; [7] 6% | [6]; at 50.0 µM 9.15%

O=C(N/N=C/c1cc(Cl)cc(Cl)c1[O-])c1ccccc1O.O=C(N/N=C/c1cc(Cl)cc(Cl)c1[O-])c1ccccc1O.[Mn+2]
inactive: [1]; [7] 57% | [1]; at 50.0 µM 66.8% | [3]; [7] 68% | [3]; at 50.0 µM 47.1% | [6]; [7] 56% | [6]; at 50.0 µM 68.2%
active: [1]; [8] 90% | [2]; [7] 88% | [2]; [8] 87% | [2]; at 50.0 µM 91.3% | [3]; [8] 88% | [4]; [7] 77% | [4]; [8] 72% | [4]; at 50.0 µM 85% | [5]; [7] 89% | [5]; [8] 80% | [5]; at 50.0 µM 90.8% | [6]; [8] 87%

Cc1ccc(C(Cc2ccc(N3C(N)=NC(N)=NC3(C)C)cc2)C(=O)Nc2ccc(S(=O)(=O)F)cc2)cc1 (stereo not drawn)
inactive: [1]; [7] 7% | [2]; [7] 45% | [3]; [7] 1% | [4]; [7] 7% | [5]; [7] -1% | [6]; [7] 4%
active: [1]; [8] 99% | [1]; at 50.0 µM 99.2% | [2]; [8] 99% | [2]; at 50.0 µM 99.6% | [3]; [8] 99% | [3]; at 50.0 µM 99.8% | [4]; [8] 99% | [4]; at 50.0 µM 98.8% | [5]; [8] 99% | [5]; at 50.0 µM 98.8% | [6]; [8] 99% | [6]; at 50.0 µM 99.5%

Cc1cc(C)c(O)c(C)c1.[Hg]
active: [1]; [7] 99% | [1]; [8] 98% | [1]; at 50.0 µM 99.5% | [2]; [7] 99% | [2]; [8] 99% | [2]; at 50.0 µM 99.5% | [3]; [7] 99% | [3]; [8] 99% | [3]; at 50.0 µM 99.5% | [4]; [7] 99% | [4]; [8] 99% | [4]; at 50.0 µM 99.4% | [5]; [7] 98% | [5]; [8] 99% | [5]; at 50.0 µM 99.3% | [6]; [7] 98% | [6]; [8] 98% | [6]; at 50.0 µM 99.5%

CN(C)CC1CC2C3CC=C4CC(O)CCC4(C)C3CCC2(C)C1=O (stereo not drawn)
inactive: [1]; [7] -9% | [2]; [7] -1% | [2]; at 50.0 µM 37.4% | [3]; [7] -5% | [4]; [7] 4% | [4]; [8] 64% | [4]; at 50.0 µM 29.1% | [5]; [7] -23% | [6]; [7] -12%
active: [1]; [8] 78% | [1]; at 50.0 µM 88% | [2]; [8] 85% | [3]; [8] 86% | [3]; at 50.0 µM 92.2% | [5]; [8] 90% | [5]; at 50.0 µM 79% | [6]; [8] 91% | [6]; at 50.0 µM 92.5%

O=c1oc2ccccc2c(O)c1C(c1ccc(/C=C/c2ccccc2)cc1)c1c(O)c2ccccc2oc1=O
inactive: [1]; [7] 13% | [2]; [7] 36% | [3]; [7] 26% | [4]; [7] 54% | [5]; [7] 52% | [6]; [7] 7%
active: [1]; [8] 97% | [1]; at 50.0 µM 87.2% | [2]; [8] 98% | [2]; at 50.0 µM 90% | [3]; [8] 95% | [3]; at 50.0 µM 81.7% | [4]; [8] 95% | [4]; at 50.0 µM 77.5% | [5]; [8] 97% | [5]; at 50.0 µM 76.7% | [6]; [8] 98% | [6]; at 50.0 µM 91.3%
